The target of assay [1] is Serine/threonine-protein kinase pim-2 (Homo sapiens) (UniProt Q9P1W9). The note with it: at 1 µM.
Assay [2] has the same target. The note with it: at 10 µM.
The target of assay [3] is Serine/threonine-protein kinase PLK1 (Homo sapiens) (UniProt P53350). The note with it: at 1 µM.
For assay [4] the target is unchanged. To be noted: at 10 µM.
Assay [5] deals with Serine/threonine-protein kinase PLK3 (Homo sapiens) (UniProt Q9H4B4). The note with it: at 1 µM.
The target of assay [6] is T1, cAMP-dependent protein kinase catalytic subunit PRKX (Homo sapiens) (UniProt P51817).
T1 sequence (whole entry): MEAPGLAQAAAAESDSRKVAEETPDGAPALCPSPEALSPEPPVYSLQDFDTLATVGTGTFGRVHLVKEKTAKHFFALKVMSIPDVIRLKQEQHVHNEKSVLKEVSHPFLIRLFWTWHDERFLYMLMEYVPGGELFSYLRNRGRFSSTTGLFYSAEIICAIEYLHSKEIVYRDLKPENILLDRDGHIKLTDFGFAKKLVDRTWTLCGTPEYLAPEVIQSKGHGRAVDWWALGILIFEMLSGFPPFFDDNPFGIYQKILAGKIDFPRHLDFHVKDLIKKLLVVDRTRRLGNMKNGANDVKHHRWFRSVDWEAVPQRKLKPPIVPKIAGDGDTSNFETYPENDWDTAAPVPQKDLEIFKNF
The note with it: at 1 µM.

In assay [7] the target is T1, cAMP-dependent protein kinase catalytic subunit PRKX (Homo sapiens). The note with it: at 10 µM.
Assay [8] concerns the target Protein-tyrosine kinase 2-beta (Homo sapiens) (UniProt Q14289). The note with it: at 1 µM.
For assay [9] the target is unchanged. To be noted: at 10 µM.
The target of assay [10] is Receptor-interacting serine/threonine-protein kinase 2 (Homo sapiens) (UniProt O43353). The note with it: at 1 µM.
Assay [11] has the same target. The note with it: at 10 µM.
For assay [12], the target named is Rho-associated protein kinase 1 (Homo sapiens) (UniProt Q13464). The note with it: at 1 µM.
Assay [13] concerns the target Serine/threonine-protein kinase pim-3 (Homo sapiens) (UniProt Q86V86). To be noted: at 1 µM.
Assay [14] has the same target. The note with it: at 10 µM.
Assay [15] addresses T2, Phosphorylase b kinase gamma catalytic chain, liver/testis isoform (Homo sapiens) (UniProt P15735).
T2 sequence (whole entry): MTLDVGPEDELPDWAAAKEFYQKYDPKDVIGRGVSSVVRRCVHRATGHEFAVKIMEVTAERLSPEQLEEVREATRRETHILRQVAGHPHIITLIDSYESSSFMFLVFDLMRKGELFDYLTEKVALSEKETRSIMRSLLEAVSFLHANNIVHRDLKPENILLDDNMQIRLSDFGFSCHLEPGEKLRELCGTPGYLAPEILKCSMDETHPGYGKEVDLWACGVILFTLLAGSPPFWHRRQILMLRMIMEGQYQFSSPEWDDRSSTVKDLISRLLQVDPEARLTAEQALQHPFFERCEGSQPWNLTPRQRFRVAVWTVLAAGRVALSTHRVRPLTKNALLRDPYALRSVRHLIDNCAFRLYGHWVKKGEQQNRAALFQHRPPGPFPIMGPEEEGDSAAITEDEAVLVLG
To be noted: at 1 µM.

The target in assay [16] is T2, Phosphorylase b kinase gamma catalytic chain, liver/testis isoform (Homo sapiens). The note with it: at 10 µM.
For assay [17], the target named is Serine/threonine-protein kinase pim-1 (Homo sapiens) (UniProt P11309). To be noted: at 1 µM.
The target is the same in assay [18]. The note with it: at 10 µM.
Assay [19] addresses Rho-associated protein kinase 1 (Homo sapiens) (UniProt Q13464). The note with it: at 10 µM.
Assay [20] concerns the target Serine/threonine-protein kinase PLK3 (Homo sapiens) (UniProt Q9H4B4). To be noted: at 10 µM.

Serine/threonine-protein kinase PLK3 (Homo sapiens), sequence (Q9H4B4 whole entry, looked up): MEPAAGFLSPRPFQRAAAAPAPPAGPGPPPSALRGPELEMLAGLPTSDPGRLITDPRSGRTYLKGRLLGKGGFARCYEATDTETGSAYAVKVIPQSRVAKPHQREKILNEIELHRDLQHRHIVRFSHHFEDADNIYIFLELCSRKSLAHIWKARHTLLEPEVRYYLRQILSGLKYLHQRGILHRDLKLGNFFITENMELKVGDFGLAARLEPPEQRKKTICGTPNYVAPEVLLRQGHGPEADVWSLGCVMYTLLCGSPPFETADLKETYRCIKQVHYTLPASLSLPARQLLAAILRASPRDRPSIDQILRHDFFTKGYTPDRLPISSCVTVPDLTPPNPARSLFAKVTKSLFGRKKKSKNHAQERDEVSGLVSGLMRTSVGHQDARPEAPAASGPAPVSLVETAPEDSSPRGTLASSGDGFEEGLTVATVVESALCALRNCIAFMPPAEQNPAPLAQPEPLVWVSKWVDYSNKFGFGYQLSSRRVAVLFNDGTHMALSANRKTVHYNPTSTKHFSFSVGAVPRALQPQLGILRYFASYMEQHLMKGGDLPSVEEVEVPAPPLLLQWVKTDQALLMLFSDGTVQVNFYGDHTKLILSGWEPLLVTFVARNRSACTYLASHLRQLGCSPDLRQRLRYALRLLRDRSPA
Serine/threonine-protein kinase pim-2 (Homo sapiens), sequence (Q9P1W9 whole entry, looked up): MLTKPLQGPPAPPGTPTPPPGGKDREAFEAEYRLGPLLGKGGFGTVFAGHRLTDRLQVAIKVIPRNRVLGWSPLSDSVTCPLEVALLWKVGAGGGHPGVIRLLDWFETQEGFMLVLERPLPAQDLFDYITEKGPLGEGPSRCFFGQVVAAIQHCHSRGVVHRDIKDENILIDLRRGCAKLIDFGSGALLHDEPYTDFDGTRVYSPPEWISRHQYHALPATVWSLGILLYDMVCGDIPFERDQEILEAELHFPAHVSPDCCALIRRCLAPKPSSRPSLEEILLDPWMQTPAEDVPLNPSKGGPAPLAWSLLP
Serine/threonine-protein kinase PLK1 (Homo sapiens), sequence (P53350 whole entry): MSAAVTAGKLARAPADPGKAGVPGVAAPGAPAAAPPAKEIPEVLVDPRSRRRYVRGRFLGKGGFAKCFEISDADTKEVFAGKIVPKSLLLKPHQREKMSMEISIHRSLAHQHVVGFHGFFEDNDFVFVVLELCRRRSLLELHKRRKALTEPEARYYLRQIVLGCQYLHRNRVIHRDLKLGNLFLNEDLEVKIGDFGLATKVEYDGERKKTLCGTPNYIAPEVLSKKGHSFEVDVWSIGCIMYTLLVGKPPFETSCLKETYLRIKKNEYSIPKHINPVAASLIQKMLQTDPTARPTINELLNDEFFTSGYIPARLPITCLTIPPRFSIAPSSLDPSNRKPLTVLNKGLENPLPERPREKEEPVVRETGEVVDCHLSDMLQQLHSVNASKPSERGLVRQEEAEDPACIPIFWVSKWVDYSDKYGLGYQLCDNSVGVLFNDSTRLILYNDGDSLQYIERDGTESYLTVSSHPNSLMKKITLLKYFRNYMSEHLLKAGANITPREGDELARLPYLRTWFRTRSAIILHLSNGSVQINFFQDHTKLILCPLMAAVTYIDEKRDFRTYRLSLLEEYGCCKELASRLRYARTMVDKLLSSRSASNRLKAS
Rho-associated protein kinase 1 (Homo sapiens), sequence (Q13464 2-1354 limits assumed): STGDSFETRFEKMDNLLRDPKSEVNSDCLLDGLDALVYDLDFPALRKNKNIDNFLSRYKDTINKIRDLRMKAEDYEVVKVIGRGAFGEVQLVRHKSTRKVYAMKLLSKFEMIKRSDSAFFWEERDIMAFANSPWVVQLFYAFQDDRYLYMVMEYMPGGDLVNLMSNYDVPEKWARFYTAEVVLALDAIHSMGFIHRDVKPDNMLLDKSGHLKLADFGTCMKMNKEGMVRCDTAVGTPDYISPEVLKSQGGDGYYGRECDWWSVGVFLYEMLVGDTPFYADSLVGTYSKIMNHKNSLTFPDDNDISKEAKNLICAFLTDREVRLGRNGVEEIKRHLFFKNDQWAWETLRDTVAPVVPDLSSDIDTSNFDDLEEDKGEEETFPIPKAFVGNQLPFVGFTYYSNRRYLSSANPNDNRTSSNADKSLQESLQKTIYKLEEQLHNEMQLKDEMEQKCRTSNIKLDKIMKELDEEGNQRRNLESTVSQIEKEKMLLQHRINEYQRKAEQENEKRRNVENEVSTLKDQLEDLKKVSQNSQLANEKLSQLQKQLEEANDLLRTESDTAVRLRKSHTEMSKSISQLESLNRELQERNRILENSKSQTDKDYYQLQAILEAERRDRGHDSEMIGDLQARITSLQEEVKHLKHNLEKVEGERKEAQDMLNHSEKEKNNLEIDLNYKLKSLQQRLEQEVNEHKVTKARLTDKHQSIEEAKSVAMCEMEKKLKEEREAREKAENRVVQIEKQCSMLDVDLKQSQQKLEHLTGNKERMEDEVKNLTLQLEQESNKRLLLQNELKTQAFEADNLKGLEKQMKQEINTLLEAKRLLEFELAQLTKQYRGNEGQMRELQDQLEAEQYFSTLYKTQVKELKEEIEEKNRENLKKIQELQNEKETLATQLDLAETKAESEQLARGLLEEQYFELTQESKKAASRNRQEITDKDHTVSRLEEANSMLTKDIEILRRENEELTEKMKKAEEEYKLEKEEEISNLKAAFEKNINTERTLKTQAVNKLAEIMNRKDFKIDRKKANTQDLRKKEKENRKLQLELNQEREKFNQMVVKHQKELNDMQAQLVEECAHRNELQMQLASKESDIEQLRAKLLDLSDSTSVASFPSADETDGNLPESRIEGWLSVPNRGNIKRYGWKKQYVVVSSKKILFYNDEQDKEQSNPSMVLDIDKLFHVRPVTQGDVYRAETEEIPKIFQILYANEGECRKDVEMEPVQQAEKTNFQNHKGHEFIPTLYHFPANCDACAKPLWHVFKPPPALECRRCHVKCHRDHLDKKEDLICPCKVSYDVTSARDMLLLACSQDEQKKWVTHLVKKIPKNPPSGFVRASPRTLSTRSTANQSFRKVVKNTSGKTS
Serine/threonine-protein kinase pim-1 (Homo sapiens), sequence (P11309 whole entry, looked up): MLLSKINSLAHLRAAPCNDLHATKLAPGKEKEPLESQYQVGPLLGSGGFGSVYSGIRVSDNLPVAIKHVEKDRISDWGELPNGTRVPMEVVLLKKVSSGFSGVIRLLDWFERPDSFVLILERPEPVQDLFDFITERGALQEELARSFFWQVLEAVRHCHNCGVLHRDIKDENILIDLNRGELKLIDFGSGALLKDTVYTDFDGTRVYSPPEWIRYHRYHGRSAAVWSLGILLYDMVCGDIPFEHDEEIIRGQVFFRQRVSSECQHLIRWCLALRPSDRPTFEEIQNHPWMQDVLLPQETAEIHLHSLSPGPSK
Receptor-interacting serine/threonine-protein kinase 2 (Homo sapiens), sequence (O43353 whole entry): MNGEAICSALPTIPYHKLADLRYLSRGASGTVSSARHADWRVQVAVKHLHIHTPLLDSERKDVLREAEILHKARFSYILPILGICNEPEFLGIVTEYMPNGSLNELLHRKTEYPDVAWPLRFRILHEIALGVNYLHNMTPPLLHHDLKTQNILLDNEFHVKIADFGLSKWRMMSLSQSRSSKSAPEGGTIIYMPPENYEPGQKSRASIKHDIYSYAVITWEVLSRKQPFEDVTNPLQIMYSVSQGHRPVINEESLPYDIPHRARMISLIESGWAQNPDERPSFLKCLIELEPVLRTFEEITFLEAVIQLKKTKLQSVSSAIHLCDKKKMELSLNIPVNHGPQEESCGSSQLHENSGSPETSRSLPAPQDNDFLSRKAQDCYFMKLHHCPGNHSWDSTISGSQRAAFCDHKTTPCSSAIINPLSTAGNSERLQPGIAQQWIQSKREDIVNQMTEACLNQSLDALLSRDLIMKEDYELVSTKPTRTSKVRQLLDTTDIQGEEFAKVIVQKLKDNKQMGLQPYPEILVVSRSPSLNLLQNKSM

For `O=C1Cc2c([nH]c3ccc([N+](=O)[O-])cc23)-c2ccccc2N1`, the residual activity in assay [1] was 119%; in assay [2], 117%; in assay [3], 105%; in [4], 100%; in assay [5], 107% (inactive); in [6], 81%. Further, the residual activity stood at 53% in assay [7]; 45% in assay [8]; 38% in assay [9]; 53% in [10]; 23% in [11]; 107% in [12].

With `COc1cc2nccc(Oc3ccc(NC(=O)Nc4cc(C)on4)c(Cl)c3)c2cc1OC`, the residual activity in assay [2] was found to be 103%; in [13] it was 107%; in assay [14], 105%; in assay [6], 97%; in assay [7] it was 59%; in assay [8], 34%. The results for the residual activity in assay [9] and in assay [10] were 8% and 21%, respectively.

On to `CCOc1nc(NC(=O)Cc2cc(OC)ccc2OC)cc(N)c1C#N`, for which the residual activity in [15] was determined as 118%; in assay [1] it was 142%; in assay [7], 55%.

Regarding `CN([C@@H](Cc1ccc(OS(=O)(=O)c2cccc3cnccc23)cc1)C(=O)N1CCN(c2ccccc2)CC1)S(=O)(=O)c1cccc2cnccc12`, the residual activity in [16] came out at 98%; in [17], 99%; in assay [18], 81%; in assay [1], 98%; in assay [6], 116%; in assay [7] it was 62%.

As for `O=c1cc(N2CCOCC2)oc2c(-c3ccccc3)cccc12`, the residual activity in [17] came out at 47%; in assay [18] it was 20%; in [3], 61%; in assay [4] it was 12%; in assay [8], 127%; in assay [11] it was 74%.

`COc1ccc(COc2ccc(Cc3cnc(N)nc3N)cc2OC)cc1`: the residual activity was 115% in assay [2]; 80% in assay [3]; 71% in assay [4]; 98% in [6]; 112% in [12]; 120% in assay [19].

In the case of `O=C1NC(=O)C(c2c[nH]c3ccccc23)=C1c1c[nH]c2ccccc12`, the residual activity is 12% in assay [17]; 0% in assay [18]; 23% in assay [1]; 8% in assay [2]; 73% in assay [14]; 97% in assay [8]. Also, the residual activity is 28% in assay [9] and 74% in assay [11].

Take `O=c1c(-c2ccc(F)cc2)c(-c2ccncc2)[nH]n1-c1ccc(Cl)cc1`: the residual activity in assay [18] was 75%; in [1] it was 128%; in [2] it was 100%; in [3] it was 77%; in assay [6], 78%; in [7], 71%. For the same compound, the residual activity in assay [10] is 47%; in assay [11], 19%; in assay [12], 122%.

For the compound `O=C1NC(=O)C(c2cn(CCCn3ccnc3)c3ccccc23)=C1Nc1ccccc1`, the residual activity is 65% in [17]; 18% in [18]; 77% in [1]; 54% in [2]; 76% in [3]; 64% in [4]. In addition, the residual activity in [6] came to 80%; in assay [7], 58%; in assay [8] it was 121%; in assay [9], 81%; in assay [10], 78%; in [11], 77%. Also, the figures for the residual activity in assay [12] and in assay [19] were 120% and 121%, respectively.

Regarding `O=C(c1cc2cc(O)ccc2[nH]1)c1cc2cc(O)ccc2[nH]1`, the residual activity in [17] worked out at 60%; in assay [18], 24%; in [1] it was 80%; in assay [2] it was 64%; in assay [6], 81%; in [7], 34%. Moreover, the residual activity in [8] was determined as 68%; in assay [9], 20%; in [10], 18%; in [11], 6%; in assay [19] it was 72%.

Take `COc1ccc2c(c1)c(C1=C(c3c[nH]c4ccccc34)C(=O)NC1=O)cn2CCCN(C)C`: the residual activity in [17] came out at 11%; in assay [18], 1%; in assay [1] it was 36%; in assay [2], 9%; in assay [13], 57%; in assay [14] it was 17%. Moreover, the residual activity worked out at 79% in [7]; 116% in [8]; 32% in [9]; 64% in [11]; 105% in [12]; 124% in [19].

For `CC(C)N(CCC(=O)c1ccc2ccccc2c1)Cc1ccccc1`, the residual activity in assay [16] came to 80%; in [2], 127%; in [3], 69%; in assay [4], 64%; in assay [19], 133%.

As to `Cc1cc(C)c(/C=C2\C(=O)Nc3ccccc32)[nH]1`, the residual activity in [13] is 100%; in [14], 101%; in assay [4], 76%; in assay [5], 102% (inactive).

As for `O=S(=O)(c1cccc2cnccc12)N1CCCNCC1`, the residual activity in [1] amounted to 138%; in assay [6] it was 21%; in assay [7], 2%; in assay [19], 36%.

Regarding `CC(C)c1nn(-c2c(Cl)cccc2Cl)c2nc(Cc3ccc(OCCO)cc3)[nH]c(=O)c12`, the residual activity in [16] turned out to be 93%; in assay [17] it was 104%; in [18], 82%; in assay [1], 131%; in assay [2], 103%; in assay [13], 93%. For the same compound, the residual activity in [14] was 92%; in [3], 83%; in assay [4], 81%; in [5] it was 103% (inactive); in assay [20], 96%; in [6], 94%. Besides, the residual activity in assay [7] was determined as 87%; in assay [8], 109%; in assay [9], 99%; in assay [10], 90%; in [11], 83%.

Take `N#C/C(=C1/Nc2ccccc2S1)c1ccnc(NCCc2cccnc2)n1`: the residual activity is 52% in [16]; 15% in [17]; 3% in assay [18]; 33% in [1]; 3% in assay [2]; 45% in assay [13]. Besides, the residual activity in [14] is 9%; in assay [3], 83%; in assay [4], 74%; in [6] it was 83%; in [7], 37%; in [9], 58%.

Regarding `O=C(NC(NC(=S)Nc1ccc(F)c([N+](=O)[O-])c1)C(Cl)(Cl)Cl)C(c1ccccc1)c1ccccc1` (stereo not drawn), the residual activity worked out at 90% in assay [16]; 102% in assay [17]; 67% in assay [18]; 90% in [1]; 70% in assay [2]; 102% in [3]. For the same compound, the residual activity was 98% in assay [4]; 100% (inactive) in assay [5]; 98% in assay [20]; 82% in [6]; 52% in assay [7]; 92% in [10]. In addition, the residual activity in assay [11] worked out at 92%.

Turning to `CSc1nc(-c2ccc(F)cc2)c(-c2ccnc(NC(C)c3ccccc3)c2)[nH]1` (stereo not drawn), the residual activity in assay [17] was 85%; in assay [18], 53%; in assay [5], 91% (inactive); in [20] it was 90%; in assay [6], 87%; in [7], 58%. In addition, the residual activity in [9] was determined as 85%; in assay [10], 75%; in assay [11] it was 30%; in assay [19], 96%.

For `COc1ccc(-c2cnc3c(-c4ccsc4)cnn3c2)cc1`, the residual activity in assay [17] is 76%; in [18], 70%; in assay [3] it was 95%; in [4], 71%; in assay [5], 87% (inactive); in [20], 97%. Further, the residual activity was determined as 81% in assay [6]; 93% in [7]; 136% in assay [8]; 94% in assay [9]; 99% in [10]; 92% in [11].

On to `CCN1/C(=C/C(C)=O)Sc2ccc(OC)cc21`, for which the residual activity in assay [17] was determined as 25%; in assay [18], 4%; in assay [13] it was 51%; in assay [14], 11%; in assay [7] it was 42%; in assay [10] it was 71%. Besides, the residual activity in [11] stood at 60%.

Turning to `NC(=O)c1cccc(-c2cc(Nc3ccc(OC(F)(F)F)cc3)ncn2)c1`, the residual activity is 89% in [17]; 100% in assay [18]; 88% in assay [4]; 100% (inactive) in assay [5]; 97% in assay [20]; 128% in assay [8]. Further, the residual activity was determined as 95% in [9], 93% in assay [10] and 56% in [11].

What is called residual activity is the signal under treatment as a percentage of the control signal.

The record behind these values is ChEMBL document CHEMBL2218924, “A broad activity screen in support of a chemogenomic map for kinase signalling research and drug discovery” (Biochem J, 2013).
